CHX counter – affects cycloheximide protein synthesis inhibition readout, counter-screen | max response, % | cell reporter, cycloheximide protein synthesis inhibition counterscreen | hit rate 12% among 300,000; in the data active = max response mostly above about 13%, no sharp cut-off; inactive = mostly below about 14%; note: read at 38.3 µM for the half of the compounds with a filed dose; 0% is about no effect
Pf growth 96h – P. falciparum growth inhibition at 96 hour, primary screen for plastid delayed-death inhibitors. AID 504834. P. falciparum luciferase reporter growth, 96 h. Potency, µM (top dose mostly 28.7 µM), without a hit: at the top dose activity change, negative = inhibition, most hits filed as inhibitors. hit rate 6.9% among 320,000; note: potency is the fitted concentration of half-maximal effect; % is set by controls: 0 for no effect and ±100 for the full control effect
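Cell-based qHTS: luciferase-tagged P. falciparum in erythrocytes (2% hematocrit, 0.05% parasitemia final) incubated with compounds for 96 hours, 37 C, 5% CO2; luciferase detection reagent then added and luminescence measured.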
Shiga inhibitor – inhibitors of Shiga toxin in Vero cells | AID 2315 | hit rate 9.2% among 290,000 | Vero cells, Shiga toxin protein synthesis inhibition reporter | inhibition, % at 38.7 µM; in the data active = inhibition mostly above about 28%, no sharp cut-off; inactive = mostly below about 43%; note: 0% is about no effect
Pf growth 48h – P. falciparum growth inhibition at 48 hours (one generation); hit rate 5.9% among 310,000; P. falciparum luciferase growth in erythrocytes, 48 h; Potency, µM (top dose mostly 28.7 µM), for the others: at the highest dose activity change, negative = inhibition, usual class: inhibitors; note: potency is the fitted concentration of half-maximal effect; % is set by controls: 0 for no effect and ±100 for the full control effect
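Parasite viability was followed by luminescence of a genomically integrated firefly luciferase. Cultures held 0.1% parasitemia at 2% hematocrit (final), incubated under 5% CO2 at 37 C.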
SARS PLpro yeast – inhibitors of SARS-CoV papain-like protease in yeast | Potency, µM (titrated, usually from 32.9 µM), for the others: at the highest dose activity, positive = growth rescue, usual class: activators | hit rate 0.19% among 330,000 | S. cerevisiae expressing SARS-CoV PLpro, growth rescue | AID 485353; calls by dose curve; note: potency is the fitted concentration of half-maximal effect; 0% is about no effect; nearly all actives have a fitted effect of over 55% in size
NS1 inh – blocks influenza NS1 protein function; Potency, µM (doses to about 46.1 µM), for the others: at the top dose activity, positive = more growth; AID 2326; hit rate 0.4% among 270,000; calls by dose curve; note: potency is the fitted concentration of half-maximal effect; actives are rising curves; nearly all actives have a fitted effect of over 50% in size
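Growth recovery, yeast-based: influenza A NS1 expressed in S. cerevisiae causes slow growth, and suppressors are detected by OD600. The parent strain without NS1 is used as positive control.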
Active calls of the source: *; i = inactive; ? = inconclusive; / = no result shown; [ ] = another dose, or the depositor's remark. Hits are enriched below; roughly 21% of the tested compounds scored in any of these assays. Unless noted, calls come from the whole dose curve; as a rule, active = well fitted inhibition curve with a large enough effect; inconclusive = small, poorly fitted or top-dose-only effect, or another doubt; inactive = no such curve, though single readings can be large or run the other way.

SMILES	CHX counter	Pf growth 96h	Shiga inhibitor	Pf growth 48h	SARS PLpro yeast	NS1 inh
COc1ccc(S(=O)(=O)NCC2CCC(C(=O)NCc3cccnc3)CC2)cc1 (stereo not drawn)	6	-4%	-4	5%	4%	/
Cc1ccc(-c2[nH]nc(N)c2N=Nc2ccccc2C)cc1	-3	177%	25	?	-43%	-79%
CS(=O)(=O)c1ccc2nc(NC(=O)c3cccc([N+](=O)[O-])c3)sc2c1	31*	?	75*	35%	2%	-5%
CC1CCCCN1C(=O)CSc1nnc2c(n1)[nH]c1ccccc12 (stereo not drawn)	-2	12µM*	1	1.7µM*	1%	0%
O=C(Nc1cccc(Cl)c1)Nc1csc([N+](=O)[O-])c1	16*	2.6µM*	46*	3.7µM*	-8%	-61%
Cc1nc(Nc2ccccc2)sc1-c1ccccc1	35*	-38%	88*	122%	-54%	-5%
O=C(CCCc1c[nH]c2ccccc12)NCCc1c[nH]c2ccccc12	-3	?	-4	?	0%	29%
CC[C@@]1(C(=O)OC)N[C@H](CN(C)C(=O)c2ccc(C)cc2)[C@@H]2C(=O)N(Cc3ccccc3)C(=O)[C@@H]21	/	/	/	/	5%	/
O=C1C(C2=NC(c3ccccn3)C3C(=O)N(c4ccccc4)C(=O)C23)=C(O)c2ccccc21 (stereo not drawn)	-2	22%	-8	48%	1%	-32%
NS(=O)(=O)c1cc(Br)c(N=Nc2ccc(O)c3ncccc23)c(Br)c1	/	/	/	/	/	3%
CCc1cc2c(nc1CC)CCN(CC/C(C)=N/OC[C@H]1O[C@H](c3ccccc3)C=C[C@@H]1Oc1ccc(OC)cc1)C2	-4	4.7µM*	-3	?	-15%	-82%
COC(=O)C1=C(C(=O)OC)C2(OC1c1ccccc1C)C(=O)c1ccccc1C2=O (stereo not drawn)	0	35%	-14	?	?	13%
COc1cc(NS(=O)(=O)c2ccc(C)cc2C)cc(OC)c1OC	3	3.3µM*	-12	6.6µM*	13%	0%
Cc1cccc(N(C)C(=O)C2CCCN2S(=O)(=O)c2cccc3nsnc23)c1 (stereo not drawn)	-1	?	-5	-10%	2%	-2%
CN1C(=O)C(C)(C)c2cc(S(=O)(=O)N3CCCC(C(=O)NCc4ccc(F)cc4)C3)ccc21 (stereo not drawn)	-2	10µM*	6	?	0%	-17%
COc1ccc(C(=O)NNC(=O)COc2ccc(Cl)cc2)c(OC)c1	-1	?	-6	-12%	3%	-2%
CC(=O)NC(NC(=S)Nc1cccc(Br)c1)C(Cl)(Cl)Cl (stereo not drawn)	0	?	-2	?	0%	-6%
COc1ccc(NC(=O)Nc2ccncc2)c(OC)c1	-3	60%	-15	?	-1%	3%
CC1CCN(c2c(NCc3ccc(C(=O)NCCc4ccc(Cl)cc4)cc3)c(=O)c2=O)CC1	-1	8.3µM*	-6	?	-5%	-5%
CCOC(=O)Cc1cnc(NC(=O)Cn2nnc(-c3ccc(OCC)cc3)n2)s1	3	6.6µM*	33	0%	5%	-9%
CC1Cc2ccccc2N1C(=O)CN1C(=O)NC(C)(CCc2ccccc2)C1=O (stereo not drawn)	14*	?	-2	-29%	-1%	12%
COc1ccc(S(=O)(=O)NCC2CCCN(C(=O)CCC(F)(F)F)C2)cc1 (stereo not drawn)	-1	119%	-8	-16%	0%	17%
CC1CCN(C(=O)CSc2nnc3c(n2)[nH]c2ccc(F)cc23)CC1	-7	?	-10	1.7µM*	2%	2%
CC(=O)c1cc(-c2ccc(F)cc2)n(CCC(=O)Nc2cccnc2)c1C	3	17%	9	9.3µM*	-1%	/
CC[C@H](C)[C@@H](C(=O)NCCCCCCCCCCC(=O)N1CCN(C(=O)OC(C)(C)C)CC1)n1cc(CCCCCNC(=O)OC(C)(C)C)nn1	/	1µM*	/	1.5µM*	-3%	/
SMILES	CHX counter	Pf growth 96h	Shiga inhibitor	Pf growth 48h	SARS PLpro yeast	NS1 inh
COc1ccccc1/C=C(/NC(=O)c1ccc(Cl)cc1Cl)C(=O)O	1	8.3µM*	-7	20%	-1%	2%
CN(C)C(Cc1ccc(C#N)cc1)C(=O)c1ccccc1 (stereo not drawn)	29*	15%	32	1%	-9%	5%
COc1ccccc1Nc1nc(-c2cccc([N+](=O)[O-])c2)cs1	47*	-10%	59	70%	-1%	8%
O=C(COc1cccc(Cl)c1)Nc1ccccc1N1CCCCC1	/	?	/	?	0%	/
CCN(CC)/C(Sc1ccccc1)=C(/C(Cl)=C(Cl)Cl)[N+](=O)[O-]	24*	?	29	11%	-2%	/
O=C(O)c1ccccc1-c1ccc(C=C2C(=O)N(c3ccccc3)C(=S)N(c3ccccc3)C2=O)o1	12	12µM*	/	24%	0%	22%
CCOc1ccccc1N(C(=O)c1snc(C(N)=O)c1N)C(C(=O)NC1CCCC1)c1ccco1 (stereo not drawn)	-4	-7%	-10	?	-1%	-46%
CCOC(=O)Cc1csc(N/N=C\c2ccccc2OC)n1	24*	2%	50*	17%	-8%	20%
COc1cccc(Nc2nc(N)c([N+](=O)[O-])c(N3CCOCC3)n2)c1	0	15µM*	4	?	-1%	-5%
COc1ccccc1CNC(=O)c1cc(C)nn1-c1ccccc1	-2	-2%	-15	-1%	1%	2%
Cc1cccc(OCC(=O)NCC(=O)N/N=C/c2ccccc2)c1	-3	27%	-2	24%	1%	6%
COc1cc2c(cc1OC)C1C(C(=O)Nc3ccccc3N3CCN(C)CC3)c3ccccc3C(=O)N1CC2 (stereo not drawn)	-5	-150%	9	-7%	2%	-7%
O=C(Nc1cnc2sccn2c1=O)c1ccccc1Cl	40*	-19%	65	131%	1%	-6%
Cc1nonc1OCCNc1ccc([N+](=O)[O-])cc1[N+](=O)[O-]	-2	49%	-5	4%	10%	12%
CC(C)(C)C(=O)Nc1nc(-c2ccc3c(c2)OCO3)cs1	24*	20%	51*	/	-2%	-7%
COc1ccc(NC(=O)Nc2cccc(F)c2)c(OC)c1	17*	-18%	46	-24%[5.75 µM]	-1%	/
Cc1cccc(/C=N/NC(=O)c2cc(-c3cccnc3)nc3ccccc23)c1	-1	?	9	?	2%	/
CCOc1ccccc1N1CCN(C(=O)C(F)(F)F)CC1	-2	0%	-7	/	-2%	-1%
CC(=O)Nc1nc(-c2cccc3ccccc23)cs1	15*	88%	15	6%	-6%	-33%
COc1ccc(C(=O)CC(=O)C(=O)Nc2ccccc2Cl)cc1	-3	20%	-10	?	8%	9%
COc1ccc(-c2cc(=O)oc3cc4occ(C)c4cc23)cc1	1	0.83µM*	-15	?	-2%	2%
CCn1c(Cc2ccccc2)nnc1SCC(=O)Nc1nnc(-c2ccccc2)s1	-1	5%	-4	1%	-4%	12%

Source: PubChem BioAssay
